This note sets out measurements from PubChem BioAssay (NCATS).

Assay [1] in a line: Quantitative High-Throughput drug screen in 47 multiple myeloma cell lines against the NCATS MIPE library collection: Karpas620_DSMZ cell viability assay (AID 1918959). Note: nearly all actives have a fitted effect of over 30% in size. To be noted: Karpas620 myeloma viability, CellTiter-Glo ATP luminescence, 48 h; series mostly up to 45.8 µM. The method in brief:
(§1)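 Primary qHTS used for cherry-picking: cells at 500/well, library compounds for 48 h (37C, 5% CO2), luminescent ATP assay.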
(In ATP-based viability assays light output follows the ATP content of the culture.)

Assay [2] in a line: Quantitative High-Throughput drug screen in 47 multiple myeloma cell lines against the NCATS MIPE library collection: KMM1_JCRB cell viability assay (AID 1918960). Note: nearly all actives have a fitted effect of over 30% in size. To be noted: KMM1 myeloma viability, CellTiter-Glo ATP luminescence, 48 h; series mostly up to 45.8 µM. Put shortly: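 Luminescence from CellTiter-Glo, taken after 5 min at room temperature, reports cellular ATP as viability. Cells (500 per well) had been treated 48 h at 37 °C with MIPE 4.0 compounds, scaled between DMSO and medium-only controls.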

Assay [3] is described as follows: Quantitative High-Throughput drug screen in 47 multiple myeloma cell lines against the NCATS MIPE library collection: JIM3_ECACC cell viability assay (AID 1918963; note: nearly all actives have a fitted effect of over 35% in size). To be noted: JIM3 myeloma viability, CellTiter-Glo ATP, 48 h; series mostly up to 45.8 µM. Put shortly: as §1
The nature of assay [4]: Quantitative High-Throughput drug screen in 47 multiple myeloma cell lines against the NCATS MIPE library collection: JIM1_ECACC cell viability assay (AID 1918964). To be noted: JIM1 myeloma viability, CellTiter-Glo ATP luminescence, 48 h; series mostly up to 45.8 µM. Put shortly:
as §1

Assay [5] is described as follows: Quantitative High-Throughput drug screen in 47 multiple myeloma cell lines against the NCATS MIPE library collection: JJN3_DSMZ cell viability assay (AID 1918966; note: nearly all actives have a fitted effect of over 50% in size). To be noted: JJN3 myeloma cells viability, CellTiter-Glo ATP, 48 h; series mostly up to 45.8 µM. Put shortly:
as §1

Assay [6] can be described thus: Quantitative High-Throughput drug screen in 47 multiple myeloma cell lines against the NCATS MIPE library collection: H1112_PLB cell viability assay (AID 1918967; note: nearly all actives have a fitted effect of over 30% in size). The conditions noted are these: H1112 myeloma cells viability, ATP luminescence, 48 h; series mostly up to 45.8 µM. Put shortly:
as §1

A short description of assay [7]: Quantitative High-Throughput drug screen in 47 multiple myeloma cell lines against the NCATS MIPE library collection: Karpas25_ECACC cell viability assay (AID 1918968; note: nearly all actives have a fitted effect of over 35% in size). The conditions noted are these: Karpas25 myeloma viability, CellTiter-Glo ATP, 48 h. Put shortly:
as §1

Assay [8] in a line: Quantitative High-Throughput drug screen in 47 multiple myeloma cell lines against the NCATS MIPE library collection: KMS12BM_JCRB cell viability assay (AID 1918971). Note: nearly all actives have a fitted effect of over 35% in size. The conditions noted are these: KMS12BM myeloma viability, CellTiter-Glo ATP, 48 h; series mostly up to 45.8 µM. Put shortly: (§2)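 Steps: seed 500 cells per well; pin-transfer MIPE 4.0 library; incubate 48 h at 37C, 5% CO2, humidified; add CellTiter-Glo, 5 min room temperature; read luminescence.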

A short description of assay [9]: Quantitative High-Throughput drug screen in 47 multiple myeloma cell lines against the NCATS MIPE library collection: KMS12PE_JCRB cell viability assay (AID 1918972). Note: nearly all actives have a fitted effect of over 30% in size. The conditions noted are these: KMS12PE myeloma viability, CellTiter-Glo ATP, 48 h; series mostly up to 45.8 µM. Put shortly:
(§3)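 We plated 500 myeloma cells per well, pinned in MIPE 4.0 compounds, and incubated for 48 hours at 37C. ATP was then quantified with CellTiter-Glo, with DMSO and media-only wells defining 100% and 0%.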

Assay [10] can be described thus: Quantitative High-Throughput drug screen in 47 multiple myeloma cell lines against the NCATS MIPE library collection: KMS20_JCRB cell viability assay (AID 1918973). Note: nearly all actives have a fitted effect of over 45% in size. To be noted: CellTiter-Glo ATP, 48 h; series mostly up to 45.8 µM. The method in brief:
as §1

Assay [11] can be described thus: Quantitative High-Throughput drug screen in 47 multiple myeloma cell lines against the NCATS MIPE library collection: MOLP8_DSMZ cell viability assay (AID 1918977). Note: nearly all actives have a fitted effect of over 45% in size. The conditions noted are these: MOLP8 myeloma viability, CellTiter-Glo ATP luminescence, 48 h; series mostly up to 45.8 µM. Put shortly: (§4)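 Plated at 500 cells per well, myeloma lines received MIPE 4.0 compounds by pin tool. Following 48 h culture at 37 °C, CellTiter-Glo luminescence gave viability relative to DMSO and media-only controls.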

Assay [12] in a line: Quantitative High-Throughput drug screen in 47 multiple myeloma cell lines against the NCATS MIPE library collection: KMS27_JCRB cell viability assay (AID 1918970). Note: nearly all actives have a fitted effect of over 30% in size. The conditions noted are these: KMS27 myeloma cells, CellTiter-Glo ATP viability, 48 h; series mostly up to 45.8 µM. Put shortly:
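Luminescent ATP read-out (CellTiter-Glo, 5 min at room temperature) after 48 h compound exposure of 500 KMS27_JCRB cells per well; DMSO wells define full viability and media-only wells zero.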

Assay [13] can be described thus: Quantitative High-Throughput drug screen in 47 multiple myeloma cell lines against the NCATS MIPE library collection: MMM1_PLB cell viability assay (AID 1918976). Note: nearly all actives have a fitted effect of over 35% in size. To be noted: MMM1 myeloma cells viability, CellTiter-Glo, 48 h; series mostly up to 45.8 µM. Put shortly:
as §4

A short description of assay [14]: Quantitative High-Throughput drug screen in 47 multiple myeloma cell lines against the NCATS MIPE library collection: NCIH929_DSMZ cell viability assay (AID 1918978). Note: nearly all actives have a fitted effect of over 35% in size. The conditions noted are these: NCI-H929 myeloma viability, CellTiter-Glo ATP, 48 h; series mostly up to 45.8 µM. The method in brief: as §4
The nature of assay [15]: Quantitative High-Throughput drug screen in 47 multiple myeloma cell lines against the NCATS MIPE library collection: ARD_JJKsccE7 cell viability assay (AID 1918929). The conditions noted are these: ARD myeloma cell line viability, CellTiter-Glo, 48 h; series mostly up to 45.8 µM. Put shortly:
as §1

Assay [16] in a line: Quantitative High-Throughput drug screen in 47 multiple myeloma cell lines against the NCATS MIPE library collection: Karpas417_ECACC cell viability assay (AID 1918961). To be noted: Karpas417 myeloma viability, CellTiter-Glo ATP luminescence, 48 h. The method in brief:
as §3

Assay [17] is described as follows: Quantitative High-Throughput drug screen in 47 multiple myeloma cell lines against the NCATS MIPE library collection: KHM11_PLB cell viability assay (AID 1918962). Note: nearly all actives have a fitted effect of over 35% in size. The conditions noted are these: KHM11 myeloma cell viability, CellTiter-Glo ATP luminescence, 48 h. The method in brief: as §1
A short description of assay [18]: Quantitative High-Throughput drug screen in 47 multiple myeloma cell lines against the NCATS MIPE library collection: INA6_PLB cell viability assay (AID 1918965; note: nearly all actives have a fitted effect of over 55% in size). The conditions noted are these: INA6 myeloma viability, CellTiter-Glo ATP luminescence, 48 h. The method in brief:
as §3

Assay [19] is described as follows: Quantitative High-Throughput drug screen in 47 multiple myeloma cell lines against the NCATS MIPE library collection: KMS21BM_JCRB cell viability assay (AID 1918974). The conditions noted are these: ATP luminescence, 48 h. Put shortly:
as §1

Assay [20] in a line: Quantitative High-Throughput drug screen in 47 multiple myeloma cell lines against the NCATS MIPE library collection: KMS26_JCRB cell viability assay (AID 1918975). Note: nearly all actives have a fitted effect of over 45% in size. To be noted: KMS26 myeloma cells viability, CellTiter-Glo ATP, 48 h. The method in brief: as §2

Inconclusive results are not listed. Calls of active or inactive are those of the source. Calls come from the whole dose curve; as a rule, active = well fitted curve in the direction sought with a large enough effect; inconclusive = small, poorly fitted or top-dose-only effect, or another doubt; inactive = no such curve, though single readings can be large; an effect the other way counts as inactive or inconclusive.
Potency is the fitted concentration of half-maximal effect.

`COc1ccc(C(=O)N2CCCC2=O)cc1`: the Potency entry in [1], in [3], in [5], in assay [6], in assay [8] and in assay [9] was “inactive” each time. The Potency result in assay [10] and in [11] was “inactive” each time. In addition, the Potency is 1870 nM (active) in assay [2], 3320 nM (active) in [4] and 935 nM (active) in assay [7].

Consider `COC(=O)C1=CCCN(C)C1`, for which the Potency result in assay [1], in assay [2], in assay [3], in assay [6], in assay [8] and in assay [9] was “inactive” in each case. Further, the Potency entry in assay [14] was “inactive”. Moreover, the Potency in assay [7] is 5900 nM (active); in [12], 3 nM (active); in assay [13], 1050 nM (active).

Consider `C[C@@H]1C[C@@H]([C@H](O)CC2CC(=O)NC(=O)C2)C(=O)[C@@H](C)C1`, for which the Potency in [15] is 166 nM (active); in assay [1] it was 662 nM (active); in [2], 209 nM (active); in assay [16], 469 nM (active); in [17] it was 372 nM (active); in assay [3], 418 nM (active). Also, the Potency in [4] is 148 nM (active); in [18], 118 nM (active); in assay [5], 187 nM (active); in assay [6], 1050 nM (active); in assay [7], 1050 nM (active); in [12] it was 1050 nM (active). The Potency in assay [8] was 209 nM (active); in assay [9] it was 418 nM (active); in [10], 1660 nM (active); in assay [19] it was 526 nM (active); in assay [20], 132 nM (active); in assay [13] it was 662 nM (active). The values for the Potency in assay [11] and in assay [14] were 296 nM (active) and 1870 nM (active), respectively.

For the compound `O=C(O)c1nn(Cc2ccc(Cl)cc2Cl)c2ccccc12`, the Potency result in assay [15], in assay [3], in assay [4], in [5], in [6] and in assay [12] was “inactive” in each case. Also, the Potency result in assay [9], in assay [13], in assay [11] and in assay [14] was “inactive” throughout.
